{
  "source": "PubChem BioAssay",
  "data": [
    {"biological_target": "Fibroblast growth factor 10 (Homo sapiens) (UniProt O15520)", "sequence (O15520 whole entry, looked up)": "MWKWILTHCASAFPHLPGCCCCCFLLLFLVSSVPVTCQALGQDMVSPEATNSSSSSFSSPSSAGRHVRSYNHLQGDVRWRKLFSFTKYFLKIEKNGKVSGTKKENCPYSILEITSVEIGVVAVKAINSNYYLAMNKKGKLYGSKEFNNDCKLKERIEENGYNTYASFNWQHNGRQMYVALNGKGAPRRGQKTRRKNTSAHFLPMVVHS", "assay": "compounds binding fibroblast growth factor 10 – biochemical, small-molecule microarray, 635 nm fluorescence, primary screen (AID 1102)", "details": "FGF10 binding, fluorescence 635 nm, higher = more signal", "values": [
      {"smiles": "CC[C@H]1C2=C3C(CC[C@H]4C(OC)OC[C@](C)([C@@H]34)N(C(=O)OC(C)(C)C)C2)C(CO)C1CO", "note": "(stereo not given in full)", "composite z-score": 0.754},
      {"smiles": "CC(C)(C)OC(=O)CC[C@@]1(C(=O)NCc2ccccc2)N=C(c2ccc(OCCCO)cc2)O[C@@H]1c1ccccc1", "composite z-score": 0.556},
      {"smiles": "CC(C)[Si](OCC[C@H]1O[C@]2(C(=O)N(Cc3ccccc3)c3ccccc32)[C@@H](C)[C@@H]1[Si](C)(C)O)(C(C)C)C(C)C", "composite z-score": -0.189},
      {"smiles": "C[C@H]1COC(=O)[C@H](Cc2ccccc2)NC(=O)[C@@H](C)COC(=O)[C@H](Cc2ccccc2)NC1=O", "composite z-score": 0.632},
      {"smiles": "COc1ccc([Si](C)(C)[C@H]2[C@H](CC(=O)N3Cc4ccccc4C[C@H]3CO)O[C@@]3(C(=O)N(Cc4cccc(N5CCOC5=O)c4)c4ccccc43)[C@@H]2C)cc1", "composite z-score": 0.701},
      {"smiles": "CO[C@H]1COC(=O)[C@@H](OCc2ccccc2)C=C[C@H](C)[C@@H](OC)COC(=O)[C@H](OCc2ccccc2)C=C[C@@H]1C", "composite z-score": 0.181},
      {"smiles": "C=C(COC)C(=O)CC[C@H](OC(=O)c1ccccc1-c1ccccc1C(=O)O)c1cccc(OCCO)c1", "composite z-score": 1.71},
      {"smiles": "Cc1ccc(S[C@]2(C(=O)O)CC(=O)N(Cc3ccccc3)[C@@H]2c2ccc(CO)cc2)cc1", "composite z-score": -0.0355},
      {"smiles": "O=C(O)[C@@H]1Cc2c([nH]c3ccccc23)[C@@H](c2ccccc2)N1", "composite z-score": 0.315}
    ]},
    {"system": "glycogen synthase kinase-3 (GSK3A per assay name; protocol says GSK3B)", "assay": "compounds binding glycogen synthase kinase-3 – biochemical, small-molecule microarray, 635 nm fluorescence, GSK3A, primary screen (AID 1103); further: the record names both GSK3A and GSK3B", "details": "fluorescence 635 nm, higher = more signal", "values": [
      {"smiles": "C=CCN1C(=O)[C@@]2(Cc3ccccc3)N=C(c3ccc(OCCCO)cc3)O[C@H]2c2ccccc21", "composite z-score": 0.876},
      {"smiles": "CC(=O)Nc1ccc([C@H]2[C@H](C)CC[C@H]3C(=O)N4[C@@H](CC[C@@H](C)[C@@H]4c4ccc(NC(C)=O)cc4)C(=O)N32)cc1", "composite z-score": 1.17},
      {"smiles": "COc1cc2c(cc1OC)CN(C(=O)[C@@H]1[C@H]3C(=O)O[C@H](c4ccccc4)[C@H](c4ccccc4)N3[C@H](c3ccccc3OCCO)[C@@]13C(=O)Nc1ccccc13)CC2", "composite z-score": 1.29},
      {"smiles": "CCOC(=O)C[C@H]1[C@H](OC(=O)Cc2ccc3c(c2)OCO3)[C@@H](NC(=O)c2ccc3ccccc3c2)c2cc(OCCCO)ccc2N1C(=O)Cc1ccc(OC)cc1", "composite z-score": 0.397},
      {"smiles": "CO[C@@H]1COC(=O)[C@H](C)NC(=O)CC=C[C@@H](C)[C@H](OC)COC(=O)[C@H](C)NC(=O)CC=C[C@H]1C", "composite z-score": 0.57},
      {"smiles": "CO[C@H]1COC(=O)CC=C[C@H](C)COC(=O)[C@@H](OCc2ccccc2)C=C[C@@H]1C", "composite z-score": 1.28},
      {"smiles": "CCCC[C@@H]1C[C@H]1[C@@H](NC(=O)c1ccccc1)c1ccccc1C(F)(F)F", "composite z-score": 0.415},
      {"smiles": "CO[C@@H]1COC(=O)[C@H](C)NC(=O)CC=C[C@@H](C)[C@H](NS(=O)(=O)c2ccc(C)cc2)COC(=O)CC=C[C@@H]1C", "composite z-score": -0.11},
      {"smiles": "CC(=O)NCCCC[C@@H]1NC(=O)[C@H]2C[C@@H](C(=O)NCCCCCCN(C)C)[C@@H](c3cccc(OCCO)c3)N2C1=O", "composite z-score": 1.36},
      {"smiles": "NC(=O)NCC#Cc1ccc2c(c1)[C@]1(C(=O)N2)[C@H](c2ccccc2OCCO)N2[C@H](c3ccccc3)[C@H](c3ccccc3)OC(=O)[C@H]2[C@@H]1C(=O)N1CCN(c2ncccn2)CC1", "composite z-score": 0.814},
      {"smiles": "C[C@]1(C(=O)NCc2ccccc2)c2ccccc2C(=O)N(Cc2cc(C(F)(F)F)cc(C(F)(F)F)c2)[C@H]1c1ccc(CO)cc1", "composite z-score": 1.18},
      {"smiles": "C=C(COC)/C(=C/C[C@@H](OC(C)=O)c1cccc(OCCO)c1)c1cc(C(=O)OC)ccc1OC", "composite z-score": 0.0957},
      {"smiles": "COC(=O)[C@H]1[C@@H]2COc3ccccc3[C@H]2N[C@H]1C(=O)OC", "composite z-score": 0.332},
      {"smiles": "CCc1cccc(NC(=O)O[C@H]2[C@H](OC(=O)Nc3ccccc3)[C@@H](OC(=O)Nc3ccccc3)[C@@H](OC)O[C@@H]2CO)c1", "composite z-score": 1.07},
      {"smiles": "C=CCN1C(=O)[C@]2(O[C@H](CCn3cc(CCO)nn3)[C@@H]([Si](C)(C)c3ccc(OC)cc3)[C@@H]2C)c2cc(NC(=O)c3ccc(OC)cc3)ccc21", "composite z-score": 1.23},
      {"smiles": "C=C(COC)/C(=C/C[C@H](OC(C)=O)c1ccc(OCCO)cc1)c1cnc2ccccc2c1", "composite z-score": 0.844},
      {"smiles": "[N-]=[N+]=NCc1ccccc1C[C@]1(C(=O)N2CCCCC2)N=C(c2ccc(OCCCO)cc2)O[C@H]1c1ccccc1CN=[N+]=[N-]", "composite z-score": 0.65},
      {"smiles": "CO[C@H]1O[C@H](CO)[C@@H](OC(=O)Nc2ccccc2)[C@H](OC(=O)Nc2ccc3c(c2)OCO3)[C@@H]1OC(=O)Nc1ccc2c(c1)OCO2", "composite z-score": 1.19},
      {"smiles": "CCOC(=O)C1=C[C@@H](c2ccccc2)N(S(=O)(=O)c2ccc(C)cc2)[C@H]1c1ccc(F)cc1", "composite z-score": 1.29},
      {"smiles": "CCCC=C(CCC)[C@@H](NC(=O)c1ccc(C(F)(F)F)cc1)c1ccccc1", "composite z-score": 0.662},
      {"smiles": "COC(=O)C[C@H]1O[C@]2(C(=O)N(Cc3ccccc3)c3ccc(I)cc32)[C@@H](C)[C@@H]1[Si](C)(C)c1ccc(OC)cc1", "composite z-score": -1.19},
      {"smiles": "CCC(=O)[C@]12O[C@@]3([C@@H]4C(=O)OCC[C@@H]41)N(CC)C(C)=C(C(=O)OC)[C@@H](c1ccccc1)N3C2=O", "composite z-score": 0.0495},
      {"smiles": "COCCOC(=O)N1C(=O)[C@@]2(c3cc(C#CC4=CCCCC4)ccc31)[C@H](c1ccc(O)cc1)N1[C@H](c3ccccc3)[C@H](c3ccccc3)OC(=O)[C@H]1[C@@H]2C(=O)N1CCCCCCC1", "composite z-score": 1.3},
      {"smiles": "O=C(CS)NCCCCCNC(=O)[C@H]1C[C@H]2C(=O)N3CCC[C@H]3C(=O)N2[C@H]1c1ccc(O)cc1", "composite z-score": -1.07},
      {"smiles": "CSCC[C@@H]1NC(=O)CC=C[C@@H](C)COC(=O)[C@H](CCSC)NC(=O)CC=C[C@@H](C)COC1=O", "composite z-score": 0.0287},
      {"smiles": "COCCOC(=O)N1C(=O)[C@@]2(c3cc(C#CCNC(N)=O)ccc31)[C@H](C(=O)N1CCCCCCC1)[C@H]1C(=O)O[C@H](c3ccccc3)[C@H](c3ccccc3)N1[C@@H]2c1ccccc1OCCO", "composite z-score": 0.205},
      {"smiles": "O=C1O[C@H](c2ccccc2)[C@H](c2ccccc2)N2[C@H]1[C@@H](C(=O)Nc1nc3ccccc3s1)[C@]1(C(=O)Nc3ccc(C#CC4(O)CCCCCC4)cc31)[C@H]2c1ccc(O)cc1", "composite z-score": 1.27},
      {"smiles": "CC[C@H]1C2=C3C(CC[C@H]4C(OC)OC[C@](C)([C@@H]34)N(C(=O)OC(C)(C)C)C2)C(CO)C1CO", "note": "(stereo not given in full)", "composite z-score": 1.16},
      {"smiles": "CC(C)(C)OC(=O)CC[C@@]1(C(=O)NCc2ccccc2)N=C(c2ccc(OCCCO)cc2)O[C@@H]1c1ccccc1", "composite z-score": 1.26},
      {"smiles": "CC(C)[Si](OCC[C@H]1O[C@]2(C(=O)N(Cc3ccccc3)c3ccccc32)[C@@H](C)[C@@H]1[Si](C)(C)O)(C(C)C)C(C)C", "composite z-score": -0.922},
      {"smiles": "C[C@H]1COC(=O)[C@H](Cc2ccccc2)NC(=O)[C@@H](C)COC(=O)[C@H](Cc2ccccc2)NC1=O", "composite z-score": 0.847},
      {"smiles": "COc1ccc([Si](C)(C)[C@H]2[C@H](CC(=O)N3Cc4ccccc4C[C@H]3CO)O[C@@]3(C(=O)N(Cc4cccc(N5CCOC5=O)c4)c4ccccc43)[C@@H]2C)cc1", "composite z-score": 0.461},
      {"smiles": "CO[C@H]1COC(=O)[C@@H](OCc2ccccc2)C=C[C@H](C)[C@@H](OC)COC(=O)[C@H](OCc2ccccc2)C=C[C@@H]1C", "composite z-score": -0.0762},
      {"smiles": "C=C(COC)C(=O)CC[C@H](OC(=O)c1ccccc1-c1ccccc1C(=O)O)c1cccc(OCCO)c1", "composite z-score": 0.829},
      {"smiles": "Cc1ccc(S[C@]2(C(=O)O)CC(=O)N(Cc3ccccc3)[C@@H]2c2ccc(CO)cc2)cc1", "composite z-score": 0.132},
      {"smiles": "O=C(O)[C@@H]1Cc2c([nH]c3ccccc23)[C@@H](c2ccccc2)N1", "composite z-score": 0.61}
    ]}
  ]
}
